# Measurements as given in the supplement of paper PMC7411640.
# Where a name gives a salt, the structure may show the parent alone.
# Test system: MDA-MB-468
# Assay: phospho-S6 immunofluorescence (DAPI-normalised), per-plate z-score; higher = higher phospho-S6 signal (less pathway suppression)
# Conditions: 24 h
# Experimental: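 GPCR-targeted compound library (MedChemExpress HY-L006) tested on MDA-MB-468 PTEN-null TNBC cells in 384-well plates at 0.1, 1 or 10 uM, combined with vehicle, GDC0941 450 nM or lapatinib 1 uM, for 24 h. Phospho-S6 (S240/244) immunofluorescence normalised to DAPI and expressed as a per-plate z-score; values are the mean of biological triplicates.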
SMILES,phospho-S6 immunofluorescence (z-score) (co-treatment: GDC0941 450 nM),phospho-S6 immunofluorescence (z-score) (co-treatment: lapatinib 1 uM),phospho-S6 immunofluorescence (z-score) (co-treatment: vehicle)
Nc1nccc(/C=C/c2ccccc2)n1 (compound 10 µM),-1.32,-0.81,0.3
CN(C)CCCN1c2ccccc2Sc2ccc(C(F)(F)F)cc21 [Triflupromazine (hydrochloride)] (compound 10 µM),-0.42,-2.74,2.53
CC(C)C[C@H](NC(=O)CNC(=O)[C@H](Cc1ccc(O)cc1)NC(=O)[C@H](CO)NC(=O)[C@H](Cc1c[nH]c2ccccc12)NC(=O)[C@H](Cc1cnc[nH]1)NC(=O)[C@@H]1CCC(=O)N1)C(=O)N[C@@H](CCCNC(=N)N)C(=O)N1CCC[C@H]1C(=O)NCC(N)=O [Gonadorelin (acetate)] (compound 10 µM),-0.45,0.57,0.07
CN(C)CCC(c1ccccc1)c1ccccn1 (stereo not given) [Pheniramine (Maleate)] (compound 10 µM),0.09,0.78,-0.37
O=C(C[S+]([O-])Cc1ccco1)NC/C=C\COc1cc(CN2CCCCC2)ccn1 (stereo not given) [Lafutidine] (compound 10 µM),-0.67,0.02,-0.32
CC(C)(Cc1nc(-c2ccc(O)cn2)no1)C(=O)NC1=C(C(=O)O)CCCC1 (compound 10 µM),0.73,0.37,1.12
CCN1CCCC1CNC(=O)c1cc(S(N)(=O)=O)ccc1OC (stereo not given) [Sulpiride] (compound 10 µM),-0.13,0.19,0.05
CC(C)N(CCCCOCC(=O)O)c1cnc(-c2ccccc2)c(-c2ccccc2)n1 (compound 10 µM),1.34,1.89,0.56
Cc1ccc(/C(=C\CN2CCCC2)c2cccc(/C=C/C(=O)O)n2)cc1 [Acrivastine] (compound 10 µM),0.27,0.6,0.62
CN(C)CCCN1c2ccccc2CCc2ccc(Cl)cc21 [Clomipramine (hydrochloride)] (compound 10 µM),-1.98,-3.26,-1.14
CN1CC2c3ccccc3Oc3ccc(Cl)cc3C2C1 (stereo not given) [Asenapine (hydrochloride)] (compound 10 µM),-0.8,-2.17,0
Cc1noc(-c2ccc(-c3ccc(CC(=O)O)cc3)cc2)c1NC(=O)O[C@H](C)c1ccccc1 [AM095 (free acid)] (compound 10 µM),1.08,0.37,0.82
CC(C)(C)NCC(O)c1ccc(O)c(CO)c1 (stereo not given) [Salbutamol (hemisulfate)] (compound 10 µM),0.44,1.46,0.8
O=c1ccccn1CC1(O)CCN(Cc2ccccc2)CC1 (compound 10 µM),0.52,-0.19,0.48
O=C(O[C@@H]1C[C@@H]2C[C@H]3C[C@H](C1)N2CC3=O)c1c[nH]c2ccccc12 [Dolasetron] (compound 10 µM),-0.34,-0.11,-0.46
COc1ccc(S(=O)(=O)Nc2c(C)cc(C)cc2C)cc1 (compound 10 µM),0.04,-0.37,-1.05
CC[C@H](C)[C@@H]1NC(=O)[C@H](Cc2ccc(OC)cc2)NC(=O)CCCSC[C@@H](C(=O)N2CCC[C@H]2C(=O)N[C@@H](CC(C)C)C(=O)NCC(N)=O)NC(=O)[C@H](CC(N)=O)NC(=O)[C@H](CCC(N)=O)NC1=O [Carbetocin] (compound 10 µM),0.31,-0.07,0.3
CCN(CC)CCOC(=O)[C@@H](Cc1cccc2ccccc12)C[C@@H]1CCCO1 [Naftidrofuryl (oxalate)] (compound 10 µM),-1.27,-0.87,-1.37
CCC(=O)OCC(=O)[C@@]1(OC(=O)CC)[C@@H](C)C[C@H]2[C@@H]3CCC4=CC(=O)C=C[C@]4(C)[C@@]3(F)[C@@H](O)C[C@@]21C [Betamethasone dipropionate] (compound 10 µM),-0.51,-0.45,0.82
CC(COc1ccccc1)N(CCCl)Cc1ccccc1 (stereo not given) [Phenoxybenzamine (hydrochloride)] (compound 10 µM),0.33,-0.04,0.39
CCCCCNC(=N)N/N=C/c1c[nH]c2ccc(OC)cc12 [Tegaserod (maleate)] (compound 10 µM),-6,-12.1,-10.3
COc1ccc2c(c1OC)C(=O)O[C@@H]2[C@H]1c2c(cc3c(c2OC)OCO3)CCN1C [Noscapine] (compound 10 µM),0.49,0.12,0.47
Cn1c(SCC(=O)N2CCC[C@H]2C(=O)Nc2ccccc2-c2ccccc2)nc2ccccc21 (compound 10 µM),0.08,1.59,0.81

SMILES,phospho-S6 immunofluorescence (z-score) (co-treatment: GDC0941 450 nM),phospho-S6 immunofluorescence (z-score) (co-treatment: lapatinib 1 uM),phospho-S6 immunofluorescence (z-score) (co-treatment: vehicle)
NC(=O)CC[C@H](N)C(=O)O [L-Glutamine] (compound 10 µM),-0.23,-0.64,-0.12
O=C(O)Cn1c2c(c3cc(F)ccc31)CN(C(=O)c1cccc3ccccc13)CC2 [Setipiprant] (compound 10 µM),0.42,0.74,-0.03
O=C(CCCN1CCN(c2ccccn2)CC1)c1ccc(F)cc1 [Azaperone] (compound 10 µM),0.08,0.77,0.8
CC[N+](CC)(CC)CCOc1cccc(OCC[N+](CC)(CC)CC)c1OCC[N+](CC)(CC)CC [Gallamine Triethiodide] (compound 10 µM),0.5,-0.13,0.47
O=C(CCCN1CCC(O)(c2ccc(Cl)cc2)CC1)c1ccc(F)cc1 [Haloperidol] (compound 10 µM),1.78,-0.01,0.93
O=C(COc1ccc(C(=O)c2ccccc2)cc1)NC1CCN(Cc2ccccc2)CC1 [AdipoRon] (compound 10 µM),-4.84,-4.87,-1.92
COc1cc(C(C)=O)ccc1OCCCN1CCC(c2noc3cc(F)ccc23)CC1 [Iloperidone] (compound 10 µM),0.52,-0.23,0.38
CCC(=O)OCC(=O)[C@@]1(OC(=O)CC)[C@@H](C)C[C@H]2[C@@H]3CCC4=CC(=O)C=C[C@]4(C)[C@@]3(Cl)[C@@H](O)C[C@@]21C [Beclometasone dipropionate] (compound 10 µM),0.45,0.54,0.15
Cc1ccc(C)c(OCCn2cc(C(=O)O)c3ccccc32)c1 (compound 10 µM),0.61,-0.34,-0.21
Cc1ccccc1C(=O)Nc1ccc(C(=O)N2CCCC(O)c3cc(Cl)ccc32)c(C)c1 (stereo not given) [Tolvaptan] (compound 10 µM),0.01,-1.6,-0.25
CC(C(=O)Nc1cc(C#N)ccc1CCCC(=O)O)c1ccc(F)c2ccccc12 (stereo not given) (compound 10 µM),-3.03,-2.8,-0.03
CC(=O)OCC(=O)[C@@]12OC(C)(C)O[C@@H]1C[C@H]1[C@@H]3C[C@H](F)C4=CC(=O)C=C[C@]4(C)[C@@]3(F)[C@@H](O)C[C@@]12C [Fluocinonide] (compound 10 µM),-0.28,0.59,0.62
CCc1cc(/C(C)=N/OCc2ccc(C3CCCCC3)c(C(F)(F)F)c2)ccc1CN1CC(C(=O)O)C1 [Siponimod] (compound 10 µM),-0.49,0.38,0.15
Oc1ccc(C2CNCCc3c2cc(O)c(O)c3Cl)cc1 (stereo not given) [Fenoldopam (mesylate)] (compound 10 µM),1.13,-0.01,0.83
COC(=O)[C@H]1[C@H]2C[C@H]3c4[nH]c5ccccc5c4CCN3C[C@H]2CC[C@@H]1O [Rauwolscine (hydrochloride)] (compound 10 µM),0.42,0.38,-0.22
CC1(C)O[C@@H]2C[C@H]3[C@@H]4CCC5=CC(=O)C=C[C@]5(C)[C@H]4[C@@H](O)C[C@]3(C)[C@]2(C(=O)CO)O1 [Desonide] (compound 10 µM),-0.1,0.54,1.16
C[N+]1(C)CCC(OC(=O)C(O)(c2ccccc2)C2CCCC2)C1 (stereo not given) [Glycopyrrolate] (compound 10 µM),0.59,0.25,1.14
CC[C@@H](Nc1c(Nc2cccc(C(=O)N(C)C)c2O)c(=O)c1=O)c1ccc(C)o1 (compound 10 µM),0.29,-0.41,2.26
CCCCCCn1c(O)c(N=NC(=O)c2ccccc2)c2ccccc21 (compound 10 µM),-2.97,-0.75,0.59
N=C(N)NCCC[C@H](NC(=O)[C@H](Cc1ccccc1)NC(=O)[C@@H]1CCCN1C(=O)[C@H](CO)NC(=O)[C@H](Cc1ccccc1)NC(=O)CNC(=O)[C@@H]1CCCN1C(=O)[C@@H]1CCCN1C(=O)[C@@H](N)CCCNC(=N)N)C(=O)O [Bradykinin] (compound 10 µM),-0.14,0.5,-0.36
COc1cc2c(cc1OC)-c1cc3ccc4c(c3c[n+]1CC2)OCO4 [Epiberberine (chloride)] (compound 10 µM),-0.39,0.22,1.66
O=C1c2cccc3c2[C@H](CCC3)CN1[C@@H]1CN2CCC1CC2 [Palonosetron (Hydrochloride)] (compound 10 µM),-0.7,0.4,-0.33
